Data: PMC5540273 (PLoS ONE, 2017)

How the values were obtained:
Details in all cases: concentration: 1 μM, replicates: in singlicate; n = 1
CAMK1 = tested on: CAMK1
CAMK2A = tested on: CAMK2A
CAMK2B = tested on: CAMK2B
CAMK2D = tested on: CAMK2D
CAMK2G = tested on: CAMK2G
CAMK4 = tested on: CAMK4
CAMKK1 = tested on: CAMKK1
CAMKK2 = tested on: CAMKK2
CASK = tested on: CASK
CDC2L1 = tested on: T1, CDC2L1
T1 construct: gene CDK11B

CDC2L2 = tested on: CDC2L2
CDC2L5 = tested on: T2, CDC2L5
T2 construct: gene CDK13

CDK11 = tested on: T3, CDK11
T3 construct: gene CDK19

CDK2 = tested on: CDK2
CDK3 = tested on: CDK3
CDK4-cyclinD1 = tested on: CDK4-cyclinD1
CDK4-cyclinD3 = tested on: CDK4-cyclinD3
CDK4 = tested on: CDK4
CDK5 = tested on: CDK5
CDK7 = tested on: CDK7
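Also: KINOMEscan kinase panel screen.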

| SMILES | %Inh (CAMK1) [%] | %Inh (CAMK2A) [%] | %Inh (CAMK2B) [%] | %Inh (CAMK2D) [%] | %Inh (CAMK2G) [%] | %Inh (CAMK4) [%] | %Inh (CAMKK1) [%] | %Inh (CAMKK2) [%] | %Inh (CASK) [%] | %Inh (CDC2L1) [%] | %Inh (CDC2L2) [%] | %Inh (CDC2L5) [%] | %Inh (CDK11) [%] | %Inh (CDK2) [%] | %Inh (CDK3) [%] | %Inh (CDK4-cyclinD1) [%] | %Inh (CDK4-cyclinD3) [%] | %Inh (CDK4) [%] | %Inh (CDK5) [%] | %Inh (CDK7) [%] |
| --- | --- | --- | --- | --- | --- | --- | --- | --- | --- | --- | --- | --- | --- | --- | --- | --- | --- | --- | --- | --- |
| CC(C)c1nc(-c2cccc(NS(=O)(=O)c3c(F)cccc3F)c2F)c(-c2ccnc(Nc3ccc(N4CCOCC4)nc3)n2)s1 [GSK2008607] | 81 | 0 | 0 | 3 | 29 | 65 | 55 | 15 | 0 | 12 | 47 | 84 | 6 | 99.4 | 99.5 | 65 | 93.6 | 96.3 | 99.1 | 93.1 |
| CCn1c(-c2nonc2N)nc2c(C#CC(C)(C)O)nc(OC[C@H](N)c3ccccc3)cc21 [GSK943949] | 0 | 0 | 0 | 0 | 0 | 0 | 0 | 0 | 25 | 0 | 0 | 2 | 0 | 0 | 0 | 0 | 8 | 0 | 9 | 5 |
| COc1cccc(C2=C(Nc3ccc(Cl)c(C(=O)O)c3)C(=O)NC2=O)c1 [SB-390769] | 0 | 0 | 0 | 3 | 1 | 0 | 0 | 0 | 100 | 0 | 0 | 0 | 100 | 9 | 25 | 7 | 100 | 0 | 0 | 0 |
| CN1CCN(Cc2cccc(-c3ccc4c(Nc5ccc(Oc6ccccc6)cc5)ccnc4c3)c2)CC1 [GW578342] | 27 | 1 | 0 | 5 | 10 | 0 | 0 | 0 | 1 | 0 | 16 | 0 | 0 | 0 | 2 | 0 | 0 | 34 | 0 | 5 |
| Nc1ncc(-c2cccnc2)c2scc(-c3ccc4c(c3)CCN4C(=O)Cc3ccccc3)c12 [GSK683281] | 22 | 0 | 0 | 19 | 37 | 1 | 34 | 26 | 26 | 0 | 8 | 0 | 45 | 0 | 21 | 0 | 0 | 14 | 9 | 0 |
| C[C@@H]1CC[C@@H](C(=O)Nc2ccccc2)CN1c1cc(-c2ccc3c(N)n[nH]c3c2)nc(N)n1 [GSK2286062] | 28 | 0 | 0 | 17 | 18 | 0 | 0 | 7 | 5 | 7 | 20 | 0 | 0 | 20 | 0 | 0 | 0 | 16 | 0 | 0 |
| O=C(Nc1n[nH]c2cc(-c3ccoc3)ccc12)C1CC1 [SB-738481] | 0 | 8 | 0 | 14 | 25 | 0 | 2 | 18 | 0 | 0 | 0 | 29 | 0 | 76 | 51 | 14 | 3 | 0 | 17 | 71 |
| Cc1ccc(C)c(NC(=O)NC2CCN(c3ccnc(Nc4ccc(F)cc4)n3)C2)c1 (stereo not shown) [GSK1379720] | 2 | 0 | 0 | 19 | 4 | 0 | 0 | 0 | 9 | 0 | 0 | 0 | 57 | 0 | 10 | 37 | 0 | 35 | 0 | 0 |
| CCS(=O)(=O)c1ccc(OC)c(Nc2nccc(-c3c(-c4cccc(NC(=O)c5c(F)cccc5F)c4)nn4ncccc34)n2)c1 [GSK326180] | 9 | 0 | 0 | 15 | 27 | 0 | 0 | 20 | 16 | 0 | 15 | 0 | 11 | 0 | 7 | 0 | 12 | 0 | 0 | 0 |
| O=C(Nc1cccc(-c2nn3ncccc3c2-c2ccnc(Nc3ccccc3)n2)c1)c1c(F)cccc1F [GSK198271] | 39 | 0 | 0 | 13 | 8 | 0 | 0 | 8 | 3 | 0 | 18 | 0 | 0 | 0 | 8 | 0 | 0 | 0 | 0 | 0 |
| COc1ccc(-c2coc3ccc(-c4nnc(SCc5ccc(OC)c(C(F)(F)F)c5)o4)cc23)cc1 | 0 | 0 | 1 | 7 | 0 | 12 | 1 | 2 | 1 | 0 | 17 | 0 | 57 | 1 | 0 | 2 | 0 | 0 | 14 | 0 |
| Nc1ncc(-c2ccc3nccc(-c4ccncc4)c3c2)cc1S(=O)(=O)N1CCOCC1 [GSK1627798] | 27 | 0 | 0 | 0 | 49 | 0 | 57 | 78 | 48 | 0 | 0 | 0 | 40 | 1 | 6 | 0 | 47 | 0 | 0 | 72 |
| CN(C)S(=O)(=O)c1cc(-c2ccc3nccc(-c4cccc(S(N)(=O)=O)c4)c3c2)cnc1N [GSK1669921] | 40 | 1 | 0 | 3 | 8 | 0 | 48 | 47 | 4 | 0 | 3 | 0 | 54 | 0 | 9 | 0 | 0 | 0 | 0 | 58 |
| Cc1occc1-c1ncc(OC[C@@H](N)Cc2c[nH]c3ccccc23)cc1-c1ccc2[nH]nc(C)c2c1.O=C(O)C(F)(F)F [GSK682037] | 25 | 20 | 27 | 47 | 52 | 0 | 19 | 16 | 11 | 0 | 6 | 0 | 35 | 0 | 2 | 0 | 0 | 0 | 0 | 30 |
| FC(F)(F)c1ccc(/C=C/c2cncnc2Nc2ccc3[nH]c(Cc4ccccc4)nc3c2)cc1 [GW709199] | 0 | 34 | 36 | 3 | 8 | 0 | 19 | 0 | 10 | 0 | 0 | 6 | 10 | 0 | 50 | 23 | 0 | 6 | 0 | 0 |
| CCCCc1nn2ncccc2c1-c1ccnc(Nc2ccc(N3CCN(C)CC3)cc2)n1 [GW684941] | 28 | 0 | 0 | 0 | 0 | 0 | 0 | 0 | 16 | 0 | 7 | 0 | 19 | 0 | 9 | 63 | 53 | 46 | 0 | 34 |
| CN1CCN(CCCNc2nccc(-c3c(-c4ccc(F)cc4)nn4cc(C(F)(F)F)ccc34)n2)CC1 [GW621581] | 5 | 0 | 0 | 0 | 0 | 0 | 0 | 0 | 0 | 0 | 0 | 0 | 0 | 0 | 0 | 0 | 0 | 0 | 0 | 0 |
| CSc1cccc2c(-c3ccncn3)c(-c3ccc(F)cc3)nn12 [GW514786] | 0 | 0 | 0 | 0 | 10 | 0 | 0 | 0 | 45 | 0 | 17 | 0 | 8 | 11 | 9 | 13 | 0 | 15 | 0 | 2 |
| COc1cc(Nc2nccc(-c3c(-c4cccc(NC(=O)c5c(F)cccc5F)c4)nn4ncccc34)n2)cc(OC)c1OC [GSK327238] | 58 | 0 | 0 | 10 | 19 | 0 | 24 | 18 | 14 | 16 | 15 | 0 | 0 | 0 | 4 | 0 | 97.4 | 21 | 0 | 0 |
| Cc1ccc(F)c(C(=O)Nc2cccc(-c3nn4ccccc4c3-c3ccnc(Nc4cccc(F)c4)n3)c2)c1F [GSK361061] | 26 | 5 | 0 | 8 | 15 | 11 | 17 | 14 | 19 | 0 | 23 | 0 | 14 | 11 | 17 | 0 | 0 | 3 | 4 | 0 |
